Reference: PubChem BioAssay (EPA / NIEHS)
“And” between values parts separate entries of the source, which are not always exact repeats. Equal entries are not always repeated. Some structures have more than one record in an assay (separate samples or runs), and their calls can disagree. The source made the active and inactive calls. The calls were made as follows: active = hit-call score of the fitted dose curve at least 0.9, where 1 is the maximum; inactive = score below 0.9.

Columns and labels:
[1] = read-out: Vascular cell adhesion molecule 1 (VCAM1), VCAM1 (gene 7412); assay: BSK_CASM3C_VCAM1: BioMAP Diversity Plus: CASM3C Assay for Vascular cell adhesion molecule 1 (VCAM1) Biomarker Activity (AID 2283055); settings: primary human coronary artery smooth muscle cells; actives raise or lower the signal;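 also: VCAM-1 protein level quantified by ELISA on the cells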
[2] = read-out: Collagen III, COL3A1 (gene 1281); assay: BSK_hDFCGF_CollagenIII: BioMAP Diversity Plus: hDFCGF Assay for Collagen III Biomarker Activity (AID 2283056); settings: primary human foreskin fibroblasts; actives raise or lower the signal
Procedure, shortened: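 Human foreskin primary fibroblasts were exposed to test chemicals for 24 h, after which collagen III was quantified by ELISA. Activity was fitted bidirectionally against DMSO as negative control and baseline.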

[3] = read-out: Epidermal growth factor receptor (EGFR), EGFR (gene 1956); assay: BSK_hDFCGF_EGFR: BioMAP Diversity Plus: hDFCGF Assay for Epidermal growth factor receptor (EGFR) Biomarker Activity (AID 2283057); settings: primary human foreskin fibroblasts; actives raise or lower the signal
Procedure, shortened: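 Measured by ELISA: EGFR levels on primary human foreskin fibroblasts 24 h after chemical treatment, analysed relative to DMSO with bidirectional fitting.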

[4] = read-out: Interleukin-8 (IL8), CXCL8 (gene 3576); assay: BSK_hDFCGF_IL8: BioMAP Diversity Plus: hDFCGF Assay for Interleukin-8 (IL8) Biomarker Activity (AID 2283058); settings: primary human foreskin fibroblasts; actives raise or lower the signal
Procedure, shortened: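 hDFCGF human dermal fibroblasts; 24 h chemical exposure; IL-8 by ELISA; bidirectional curve fit vs DMSO baseline; gain or loss of signal scored.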

[5] = BSK_hDFCGF_Proliferation: Cell Proliferation Assessment in the BioMAP Diversity Plus: hDFCGF Assay (AID 2283059); settings: primary human foreskin fibroblasts;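 also: curves fitted for both rise and fall of signal versus DMSO baseline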
Procedure, shortened: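 Primary human foreskin fibroblasts, sub-confluent; […]; 10% TCA fix, 0.1% SRB stain, A560 total protein. Gain/loss fitted bidirectionally vs DMSO control.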

[6] = read-out: Macrophage colony-stimulating factor (MCSF), CSF1 (gene 1435); assay: BSK_hDFCGF_MCSF: BioMAP Diversity Plus: hDFCGF Assay for Macrophage colony-stimulating factor (MCSF) Biomarker Activity (AID 2283060); settings: primary human foreskin fibroblasts; actives raise or lower the signal
Procedure, shortened: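 Human foreskin primary fibroblasts were treated with test chemical for 24 h, and M-CSF was then measured by ELISA. Data were fitted bidirectionally against DMSO as the negative control and activity baseline.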

[7] = read-out: TIMP metallopeptidase inhibitor 1 (TIMP1), TIMP1 (gene 7076); assay: BSK_hDFCGF_TIMP1: BioMAP Diversity Plus: hDFCGF Assay for TIMP metallopeptidase inhibitor 1 (TIMP1) Biomarker Activity (AID 2283062); settings: primary human foreskin fibroblasts; actives raise or lower the signal
Procedure, shortened: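 Primary human foreskin fibroblasts in the hDFCGF system were dosed with compound for 24 h, then TIMP-1 was measured by ELISA. Activity was fitted bidirectionally relative to DMSO control; parallel SRB staining assessed cytotoxicity.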

[8] = read-out: Monokine induced gamma interferon (MIG), CXCL9 (gene 4283); assay: BSK_hDFCGF_MIG: BioMAP Diversity Plus: hDFCGF Assay for Monokine induced gamma interferon (MIG) Biomarker Activity (AID 2283063); settings: primary human foreskin fibroblasts; actives raise or lower the signal
Procedure, shortened: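 ELISA read-out of MIG from primary human dermal fibroblasts 24 h post-dosing. Gain or loss of signal fitted bidirectionally, DMSO as baseline.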

[9] = read-out: Matrix Metallopeptidase 1 (MMP1), MMP1 (gene 4312); assay: BSK_hDFCGF_MMP1: BioMAP Diversity Plus: hDFCGF Assay for Matrix Metallopeptidase 1 (MMP1) Biomarker Activity (AID 2283064); settings: primary human foreskin fibroblasts; actives raise or lower the signal
Procedure, shortened: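 hDFCGF primary fibroblasts (human foreskin); chemical added; 24 h; MMP1 by ELISA; bidirectional fit vs DMSO.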

[10] = read-out: Vascular cell adhesion molecule 1 (VCAM1), VCAM1 (gene 7412); assay: BSK_hDFCGF_VCAM1: BioMAP Diversity Plus: hDFCGF Assay for Vascular cell adhesion molecule 1 (VCAM1) Biomarker Activity (AID 2283065); settings: primary human foreskin fibroblasts; actives raise or lower the signal;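 also: VCAM-1 protein level quantified by ELISA after 24 h chemical exposure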
Procedure, shortened: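 Primary human foreskin fibroblasts (hDFCGF system) were dosed with chemical and VCAM-1 was measured by ELISA 24 h later. Bidirectional curve fitting used DMSO as negative control and activity baseline.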

[11] = read-out: Plasminogen activator inhibitor-1 (PAI1), SERPINE1 (gene 5054); assay: BSK_hDFCGF_PAI1: BioMAP Diversity Plus: hDFCGF Assay for Plasminogen activator inhibitor-1 (PAI1) Biomarker Activity (AID 2283066); settings: primary human foreskin fibroblasts; actives raise or lower the signal
Procedure, shortened: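 PAI-1 levels, determined by ELISA, served as the endpoint in human foreskin fibroblast cultures exposed to compound for 24 h, with DMSO as baseline.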

[12] = read-out: Intercellular Adhesion Molecule 1 (ICAM1), ICAM1 (gene 3383); assay: BSK_KF3CT_ICAM1: BioMAP Diversity Plus: KF3CT Assay for Intercellular Adhesion Molecule 1 (ICAM1) Biomarker Activity (AID 2283067); settings: primary human keratinocytes with fibroblasts; actives raise or lower the signal
Procedure, shortened: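 Human keratinocyte plus foreskin fibroblast primary co-culture was exposed to chemical for 24 h. ICAM-1 was then quantified by ELISA, and the data were fit bidirectionally against DMSO as the negative control and baseline.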

[13] = read-out: Interferon-gamma inducible Protein 10 (IP10), CXCL10 (gene 3627); assay: BSK_KF3CT_IP10: BioMAP Diversity Plus: KF3CT Assay for Interferon-gamma inducible Protein 10 (IP10) Biomarker Activity (AID 2283068); settings: primary human keratinocytes with fibroblasts; actives raise or lower the signal
Procedure, shortened: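 In a primary skin co-culture of keratinocytes and fibroblasts, IP-10 is quantified by ELISA at 24 h after dosing. SRB staining of parallel wells monitors overt toxicity. Curves are fitted both directions against DMSO.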

[14] = BSK_KF3CT_SRB: Viability Assessment in the BioMAP Diversity Plus: KF3CT Assay (AID 2283069); settings: primary human keratinocytes with fibroblasts;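 also: total protein by sulforhodamine B staining as a cytotoxicity measure; read 24 h after compound addition; fitted for both signal gain and loss against DMSO baseline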
Procedure, shortened: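 Keratinocytes co-cultured with foreskin fibroblasts (human primary); chemical added, 24 h; fix 10% TCA, stain 0.1% SRB, A560. Bidirectional fit vs DMSO.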

[15] = read-out: Interleukin-1 alpha (IL1a), IL1A (gene 3552); assay: BSK_KF3CT_IL1a: BioMAP Diversity Plus: KF3CT Assay for Interleukin-1 alpha (IL1a) Biomarker Activity (AID 2283070); settings: primary human keratinocytes with fibroblasts; actives raise or lower the signal
Procedure, shortened: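 Chemicals were dosed onto co-cultured human keratinocytes and foreskin fibroblasts, IL-1a was quantified by ELISA at 24 h, and activity was fitted in both directions relative to DMSO controls.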

[16] = read-out: TIMP metallopeptidase inhibitor 2 (TIMP2), TIMP2 (gene 7077); assay: BSK_KF3CT_TIMP2: BioMAP Diversity Plus: KF3CT Assay for TIMP metallopeptidase inhibitor 2 (TIMP2) Biomarker Activity (AID 2283071); settings: primary human keratinocytes with fibroblasts; actives raise or lower the signal
Procedure, shortened: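 Keratinocyte–fibroblast co-culture, 24 h exposure; TIMP-2 ELISA, DMSO-normalised bidirectional fit. Parallel SRB (0.1%, TCA-fixed, 560 nm) total-protein staining gauges cytotoxicity.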

[17] = read-out: C-C motif chemokine 2 (Homo sapiens) (UniProt P13500); assay: BSK_KF3CT_MCP1: BioMAP Diversity Plus: KF3CT Assay for Monocyte Chemoattractant Protein 1 (MCP1/CCL2) Biomarker Activity (AID 2283073); settings: primary human keratinocytes with fibroblasts; actives raise or lower the signal
Procedure, shortened: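 Human keratinocyte plus foreskin fibroblast primary co-culture exposed to chemical for 24 h. MCP-1 levels measured by ELISA. Bidirectional curve fitting relative to DMSO negative control as baseline.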

[18] = read-out: urokinase plasminogen activator (uPA), PLAU (gene 5328); assay: BSK_KF3CT_uPA: BioMAP Diversity Plus: KF3CT Assay for urokinase plasminogen activator (uPA) Biomarker Activity (AID 2283075); settings: primary human keratinocytes with fibroblasts; actives raise or lower the signal
Procedure, shortened: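 ELISA readout of uPA, analyzed for signal gain or loss relative to DMSO, from a human primary keratinocyte–foreskin fibroblast co-culture measured 24 h after chemical treatment.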

[19] = read-out: CD40, CD40 (gene 958); assay: BSK_LPS_CD40: BioMAP Diversity Plus: LPS Assay for CD40 Biomarker Activity (AID 2283076); settings: primary human HUVEC with PBMC; actives raise or lower the signal
Procedure, shortened: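 Primary human umbilical vein endothelial cells co-cultured with peripheral blood mononuclear cells, LPS-stimulated, were dosed with chemical and read 24 h later. CD40 levels were measured by ELISA and fitted bidirectionally against DMSO as negative control and baseline.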

[20] = read-out: Interleukin-8 (IL8), CXCL8 (gene 3576); assay: BSK_LPS_IL8: BioMAP Diversity Plus: LPS Assay for Interleukin-8 (IL8) Biomarker Activity (AID 2283078); settings: primary human HUVEC with PBMC; actives raise or lower the signal
Procedure, shortened: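 Human umbilical vein endothelial cells co-cultured with PBMC were stimulated with LPS; IL-8 levels were measured by ELISA 24 h after chemical dosing. Activity was fitted bidirectionally against DMSO as negative control and baseline.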

Measured: AC50

[Cd+2].[Cl-].[Cl-]
active: [1] 4.05 µM and 3.51 µM | [2] 3.57 µM and 4.55 µM | [3] 0.156 µM | [4] 24.2 µM and 23 µM | [5] 919 nM and 655 nM | [6] 939 nM and 1.2 µM | [7] 1.12 µM and 1.63 µM | [8] 9.86 µM and 5.69 µM | [9] 3.97 µM and 4.18 µM | [10] 1.9 µM and 2.23 µM | [11] 601 nM and 305 nM | [12] 29.2 µM and 27.5 µM | [13] 35.2 µM and 33.4 µM | [14] 32.4 µM and 32.1 µM | [15] 33.8 µM and 30.1 µM | [16] 28.2 µM and 20 µM | [17] 20 µM and 14.1 µM | [18] 32.6 µM and 35.8 µM | [19] 13.1 µM | [20] 28.9 µM
inactive: [3] | [19]
